The source of these data is PubChem BioAssay.

Structures are written as SMILES. “And” between values parts separate entries of the source, which are not always exact repeats. Identical values can stand only once. The source made the active and inactive calls. Unless noted, how the calls were made is not given here.

Experiment [1] in a line: P. berghei load reduction in hepatocytes – cell-based, HepG2, luciferase luminescence, HepG2 viability, primary screen (AID 624349; in the data active means parasite load remaining mostly below about 12%, no sharp cut-off; inactive means mostly above about 10%;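 further: 100% = mean of DMSO negative control wells on the same plate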). The conditions noted are these: P. berghei liver stage in HepG2, luciferase luminescence, concentration not given here; parasite load remaining: stronger effect = lower value; viability: measured here: HepG2 viability without parasites.
The nature of experiment [2]: signal quenchers or enhancers, Cy5 substrate/SSB – biochemical, NIH Clinical Collection, E. coli SSB, artefact control for HCV NS3 helicase inhibitor project (AID 743268). As to conditions: Cy5-oligo bound E. coli SSB, fluorescence interference.
The subject of experiment [3] is Hepatitis C virus NS3 helicase. Description: blockers of NS3h binding to DNA – biochemical, fluorescence polarization, NIH Clinical Collection, primary screen (AID 743270). The conditions noted are these: NS3 helicase binding to Cy5-dT15 DNA, stronger effect = higher value, concentration not given here.
For experiment [4], the target named is Single-stranded DNA-binding protein (Escherichia coli (strain K12)) (UniProt P0AGE0). Description: SSB-ssDNA binding inhibitors – biochemical, fluorescence polarization, NIH Clinical Collection, counter-screen for HCV NS3 helicase inhibitor project (AID 743271; in the data active means inhibition above about 28%). As to conditions: E. coli SSB-DNA binding, stronger effect = higher value, concentration not given here.
Experiment [5] can be described thus: compounds distorting NS3 helicase fluorescence signal – biochemical, NIH Clinical Collection, artefact control for HCV NS3 helicase inhibitor project (AID 743272).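 Further: HCV NS3 helicase with a Cy5 labelled single stranded DNA probe.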 The conditions noted are these: fluorescence interference counterscreen, HCV NS3 helicase assay; stronger effect = lower value. Background: Counterscreens check selectivity or assay interference.
For experiment [6], the target named is 6-phosphogluconate dehydrogenase, decarboxylating (Homo sapiens) (UniProt P52209). The experiment is described as follows: inhibition of human phosphogluconate dehydrogenase – biochemical, recombinant enzyme, NADPH absorbance, primary screen (AID 1159550;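 active means at least 20% inhibition of 6-phosphogluconate dehydrogenase activity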). As to conditions: recombinant 6PGD, NADPH absorbance 341 nm; at 10 µM; stronger effect = higher value.
6-phosphogluconate dehydrogenase, decarboxylating (Homo sapiens), sequence (P52209 whole entry, looked up): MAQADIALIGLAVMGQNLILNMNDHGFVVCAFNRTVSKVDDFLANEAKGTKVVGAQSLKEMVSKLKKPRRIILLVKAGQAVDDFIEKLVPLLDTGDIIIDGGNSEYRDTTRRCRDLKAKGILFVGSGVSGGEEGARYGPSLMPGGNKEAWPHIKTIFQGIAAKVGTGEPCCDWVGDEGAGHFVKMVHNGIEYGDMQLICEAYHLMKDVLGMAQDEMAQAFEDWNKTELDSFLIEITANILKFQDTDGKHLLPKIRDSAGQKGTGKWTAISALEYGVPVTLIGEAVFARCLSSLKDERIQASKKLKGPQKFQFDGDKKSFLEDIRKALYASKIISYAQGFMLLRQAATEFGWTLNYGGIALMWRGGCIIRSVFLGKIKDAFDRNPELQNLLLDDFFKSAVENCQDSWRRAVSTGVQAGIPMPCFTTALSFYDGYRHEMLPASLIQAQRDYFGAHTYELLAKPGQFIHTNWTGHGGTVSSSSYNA
Experiment [7] in a line: modulation of C. elegans fzo-1 (AID 1259413).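 Further: fzo-1 mutant C. elegans worms in liquid wells.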 As to conditions: C. elegans fzo-1 modulator screen, mean read-out; stronger effect = higher value.
The nature of experiment [8]: viability loss with induced miR-34 in A549 – imaging, A549 dox-inducible miR-34, nuclei and caspase counts, primary screen (AID 1347080;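 active means compounds whose cell count with miR-34 switched on is under 0.7 times the count with it off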). The conditions noted are these: A549 miR-34 inducible, Hoechst nuclei count, 48 h.
A short description of experiment [9]: MELAS cybrid and Rieske KO viability enhancers – cell-based, MELAS cybrids, Rieske KO mouse fibroblasts, CellTiter-Glo, primary screen (AID 1508586;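 active means mean z-score across replicates of 1.96 or higher in either the MELAS or the Rieske mutant cell line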;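 further: z relative to plate mean and SD of compound and empty wells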). The conditions noted are these: low glucose. (Cellular ATP, detected with luciferase, serves as a proxy for viable cell number.)
Experiment [10] has as its target NAD(+) hydrolase SARM1 (Homo sapiens) (UniProt Q6SZW1). Description: blocking NAD cleavage by SARM1 SAM-TIR – cell lysate, NAD-Glo luminescence (AID 1508614;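 active means compound whose remaining NAD level is above about 45 nM, limit read from the data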). As to conditions: SAM-TIR HEK293T lysate NADase, at 1 µM, stronger effect = higher value.
For experiment [11], the target named is Mitogen-activated protein kinase 7 (Homo sapiens) (UniProt Q13164). The experiment is described as follows: Gal4-ERK5 driven luciferase induction – cell-based, HTS, primary screen (AID 1508626;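 active means luciferase signal above three times the same-plate solvent-only control wells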;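 further: luciferase driven by Gal4-ERK5 fusion binding five Gal4 sites before minimal TATA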). As to conditions: HeLa Gal4-ERK5 transactivation, 18 h, at 5 µM, stronger effect = higher value.
Mitogen-activated protein kinase 7 (Homo sapiens), sequence (Q13164 whole entry, looked up, the tested form may be a part): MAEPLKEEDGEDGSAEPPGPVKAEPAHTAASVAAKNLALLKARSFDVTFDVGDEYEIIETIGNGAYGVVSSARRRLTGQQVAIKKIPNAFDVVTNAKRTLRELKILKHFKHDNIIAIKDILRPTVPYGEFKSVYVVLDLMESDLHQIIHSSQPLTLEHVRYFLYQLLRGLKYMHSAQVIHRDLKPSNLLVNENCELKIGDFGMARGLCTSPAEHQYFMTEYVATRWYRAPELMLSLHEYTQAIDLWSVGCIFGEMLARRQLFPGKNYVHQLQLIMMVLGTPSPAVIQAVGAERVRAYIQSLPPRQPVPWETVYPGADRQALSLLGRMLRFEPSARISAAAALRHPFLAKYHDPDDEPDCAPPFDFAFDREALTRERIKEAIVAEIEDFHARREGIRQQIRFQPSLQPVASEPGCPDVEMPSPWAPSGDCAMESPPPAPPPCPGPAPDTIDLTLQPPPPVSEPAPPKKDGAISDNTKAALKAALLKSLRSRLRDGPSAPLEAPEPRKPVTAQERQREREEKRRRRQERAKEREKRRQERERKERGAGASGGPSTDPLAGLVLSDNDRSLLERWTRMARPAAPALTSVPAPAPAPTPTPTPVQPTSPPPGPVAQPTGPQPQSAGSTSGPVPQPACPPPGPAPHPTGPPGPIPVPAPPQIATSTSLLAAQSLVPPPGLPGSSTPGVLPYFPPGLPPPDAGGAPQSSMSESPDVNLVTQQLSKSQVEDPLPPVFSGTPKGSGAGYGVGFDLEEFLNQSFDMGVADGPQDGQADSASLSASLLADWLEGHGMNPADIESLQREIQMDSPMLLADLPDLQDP
A short description of experiment [12]: galactose survival enhancers in mitochondrial complex I cybrids – cell-based, galactose medium, ATP luminescence, primary screen (AID 1645843;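 active means z-score of at least 1.8 in each of two replicates, scored against plate mean and spread of sample wells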;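 further: positive z means more ATP and so rescue of galactose-driven cybrid death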). The conditions noted are these: complex I mutant cybrid cells, 72 h, stronger effect = higher value.
A further experiment relates to F380Y. Description: BK channel mutant inhibitors and activators – cell-based, U2OS BacMam, thallium flux, beta subunits, selectivity assay, profiling panel (AID 1259406;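 active means thallium flux through the channel raised or lowered by more than 3 SD from vehicle-only wells, actives on both sides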;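 further: initial slope of Thallos dye fluorescence rise after thallium is added; log ratio against the mean of 0.3% DMSO vehicle wells on the same plate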). The conditions noted are these: U2OS BacMam BK variants, at 30 µM.
For another experiment, the system named is F380Y/beta2Delta. Described as above. As to conditions: U2OS BacMam BK variants, at 30 µM.
Experiment [13] addresses Calcium-activated potassium channel subunit alpha-1 (Homo sapiens) + Leucine-rich repeat-containing protein 26 (Homo sapiens) (UniProt Q12791+Q2I0M4). Described as above. As to conditions: U2OS BacMam BK variants, F380Y/Slo1WT/gamma1, at 30 µM.
The next experiment has as its system R275C. Described as above. As to conditions: U2OS BacMam BK variants, at 30 µM.
Another experiment has as its system R275C/beta1. The experiment is described as above. The conditions noted are these: U2OS BacMam BK variants, at 30 µM.
The next experiment concerns R275C/beta2Delta. The experiment is described as above. As to conditions: U2OS BacMam BK variants, at 30 µM.
The nature of experiment [14]: EMT-state selective cytotoxicity in co-culture – imaging, PC-3E GFP, TEM4-18 mCherry, primary screen (AID 1345086;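 active means compounds killing one labelled cell type while sparing the other, by normalised counts and ratio limits, not self-fluorescent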;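 on all read-outs here: cells exposed to compound for 72 h before imaging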;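 on red/green cell ratio (normalised): normalised mesenchymal count divided by normalised epithelial count so high means epithelial killing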). The conditions noted are these: PC-3E GFP / TEM4-18 mCherry co-culture, imaging cell counts, at 1 µM; for red/green cell ratio (normalised): actives lie on both sides, counts scaled to control wells, 1 = unselective.
The mark [15] stands for this setting: stronger effect = lower value, cell number ratio, induced over uninduced.
Setting [16] is: measured here: relative caspase fold change +Dox/-Dox.
[17] abbreviates: measured here: total cells with miR-34 induction, stronger effect = lower value.
Where [18] appears, read: measured here: total cells without miR-34 induction.
Setting [19] is: MELAS cybrid survival, CellTiter-Glo 48 h, stronger effect = higher value.
Setting [20] is: Rieske KO mouse fibroblast survival, CellTiter-Glo 72 h.
Setting [21] is: measured here: epithelial PC-3E GFP cell survival.
The mark [22] stands for this setting: measured here: mesenchymal TEM4-18 mCherry cell survival.

Usually viability stands for a read-out of living cells in per cent, often relative to untreated cells. As usually defined, the inhibition is the drop in the measured response relative to a control, in per cent.

NAD(+) hydrolase SARM1 (Homo sapiens), sequence (Q6SZW1 whole entry, looked up, the tested form may be a part): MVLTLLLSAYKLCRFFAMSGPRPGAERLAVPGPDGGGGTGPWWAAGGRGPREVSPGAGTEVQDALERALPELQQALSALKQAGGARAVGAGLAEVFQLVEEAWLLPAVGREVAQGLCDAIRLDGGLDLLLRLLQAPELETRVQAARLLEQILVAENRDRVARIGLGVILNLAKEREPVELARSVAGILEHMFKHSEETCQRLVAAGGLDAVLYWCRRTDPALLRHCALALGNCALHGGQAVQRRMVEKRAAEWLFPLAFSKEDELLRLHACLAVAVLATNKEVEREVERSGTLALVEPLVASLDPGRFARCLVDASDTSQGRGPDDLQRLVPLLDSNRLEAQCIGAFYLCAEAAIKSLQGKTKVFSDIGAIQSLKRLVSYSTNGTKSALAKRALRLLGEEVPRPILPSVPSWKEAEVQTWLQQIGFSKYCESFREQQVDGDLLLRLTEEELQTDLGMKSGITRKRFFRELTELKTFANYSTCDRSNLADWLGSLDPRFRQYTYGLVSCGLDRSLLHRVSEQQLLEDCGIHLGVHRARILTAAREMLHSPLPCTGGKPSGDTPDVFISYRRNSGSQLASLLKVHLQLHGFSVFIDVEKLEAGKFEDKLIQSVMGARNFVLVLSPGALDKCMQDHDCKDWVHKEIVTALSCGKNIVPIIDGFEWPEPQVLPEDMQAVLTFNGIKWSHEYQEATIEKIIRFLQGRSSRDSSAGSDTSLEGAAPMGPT
Calcium-activated potassium channel subunit alpha-1 (Homo sapiens) + Leucine-rich repeat-containing protein 26 (Homo sapiens), sequence (Q2I0M4 whole entry, looked up, one chain of several): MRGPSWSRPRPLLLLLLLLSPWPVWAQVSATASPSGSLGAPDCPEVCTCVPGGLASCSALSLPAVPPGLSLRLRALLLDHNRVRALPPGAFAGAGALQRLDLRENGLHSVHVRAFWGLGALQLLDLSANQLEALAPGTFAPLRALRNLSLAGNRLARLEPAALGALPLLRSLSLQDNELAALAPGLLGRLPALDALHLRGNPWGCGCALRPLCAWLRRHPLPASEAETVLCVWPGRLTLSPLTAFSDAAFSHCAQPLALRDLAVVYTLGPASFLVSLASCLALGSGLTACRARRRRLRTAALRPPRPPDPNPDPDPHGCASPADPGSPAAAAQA

For the molecule `CCN1CCN(C(=O)N[C@@H](C(=O)N[C@@H]2C(=O)N3[C@@H]2SC(C)(C)[C@@H]3C(=O)O)c2ccccc2)C(=O)C1=O`, the parasite load remaining in [1] is 50.1% (inactive) and 75.4% (inactive) and 36.6% (inactive). The viability in experiment [1] was 89.8% and 93.5% and 71.5%. Moreover, the fluorescence ratio in experiment [2] is 0.99 (inactive); in experiment [5] it was 0.98 (inactive). The inhibition in [3] is -3.18% (inactive); in experiment [4] it was -1.24% (inactive); in experiment [6] it was 12.4% (inactive). Further, in experiment [7], the mean signal was 257 (inactive). For the same molecule, the fold change in [8] (setting [15]) was 0.928 (inactive) and 0.85 (inactive) and 0.888 (inactive); in experiment [8] (setting [16]) it was 2.92 and 0.912 and 1.53. Also, the cell count was 10600 and 8860 and 9900 in experiment [8] (setting [17]); 11400 and 10400 and 11200 in [8] (setting [18]). In addition, the z-score was 0.757 (inactive) and -0.0978 (inactive) in [9] (setting [19]); 0.573 and 0.405 in [9] (setting [20]); 0.5 (inactive) and 0.93 (inactive) in experiment [12]. In experiment [10], the remaining NAD is 10 nM (inactive). Besides, in experiment [11], the luciferase signal is 72 AU (inactive). Besides, the log fold change Tl+ flux in the experiment on F380Y is -0.0272 (inactive); in the experiment with F380Y/beta2Delta, -0.0244 (inactive); in experiment [13], -0.00699 (inactive); in the experiment on R275C, -0.096 (active); with R275C/beta1, 0.0207 (inactive); in the experiment on R275C/beta2Delta it was -0.0292 (inactive).
As for `CC(C)[N+]1(C)C2CCC1CC(OC(=O)C(CO)c1ccccc1)C2` (centres undefined), the parasite load remaining in experiment [1] was 58.8% (inactive) and 74.5% (inactive). Further, in experiment [1], the viability was 98.1% and 77.4%. The results for the fluorescence ratio in [2] and in experiment [5] were 1.07 (inactive) and 1.02 (inactive), respectively. Besides, the inhibition is -3.18% (inactive) in [3], -3.53% (inactive) in experiment [4] and 11.9% (inactive) in experiment [6]. Moreover, the mean signal in experiment [7] is 254 (inactive). The fold change in experiment [8] (setting [15]) was 0.921 (inactive) and 0.934 (inactive) and 0.97 (inactive); in [8] (setting [16]), 0.608 and 0.704 and 0.785. Further, the cell count in experiment [8] (setting [17]) was 10300 and 7770 and 8120; in experiment [8] (setting [18]) it was 11100 and 8310 and 8370. For the same molecule, the z-score was 0.162 (inactive) in [9] (setting [19]); -0.136 in [9] (setting [20]); 0.14 (inactive) and 0.88 (inactive) in experiment [12]. Also, the log fold change Tl+ flux is 0.00902 (inactive) in the experiment on F380Y; -0.00601 (inactive) in the experiment on F380Y/beta2Delta; 0.0518 (inactive) in experiment [13]; 0.0409 (inactive) in the experiment with R275C; -0.0331 (inactive) in the experiment on R275C/beta1; 0.000928 (inactive) with R275C/beta2Delta.
For `N.N.O=C([O-])C1(C(=O)[O-])CCC1.[Pt+2]`, the inhibition in experiment [6] is -2.44% (inactive). Moreover, the red/green cell ratio (normalised) in [14] is 0.96 (inactive). Moreover, the normalised cell number is 1.09 in experiment [14] (setting [21]) and 1.04 in experiment [14] (setting [22]).
Consider `COc1cc(OC)c2c(=O)c(-c3ccccc3)c(C)oc2c1OC`, for which the inhibition in experiment [6] is -9.49% (inactive). For the same molecule, the red/green cell ratio (normalised) in [14] was 1.02 (inactive). The normalised cell number is 1.09 in experiment [14] (setting [21]) and 1.11 in experiment [14] (setting [22]).
With `CC[C@H](C)C(=O)O[C@H]1CCC=C2C=C[C@H](C)[C@H](CC[C@@H]3C[C@@H](O)CC(=O)O3)[C@H]21`, the parasite load remaining in [1] was 95.7% (inactive) and 85.1% (inactive). The viability in experiment [1] is 67.9% and 134%. The fluorescence ratio is 0.91 (inactive) in experiment [2] and 0.89 (inactive) in [5]. The values for the inhibition in experiment [3], in [4] and in [6] were 0.66% (inactive), 1.97% (inactive) and -1.06% (inactive), respectively. Moreover, the mean signal in experiment [7] was 242 (inactive). Further, the fold change is 0.923 (inactive) and 1.16 (inactive) and 1.1 (inactive) in experiment [8] (setting [15]); 1.44 and 0.292 and 0.944 in experiment [8] (setting [16]). Further, the cell count in [8] (setting [17]) was 2090 and 1930 and 4610; in [8] (setting [18]), 2270 and 1660 and 4180. The z-score in experiment [9] (setting [19]) was 0.801 (inactive) and -1.19 (inactive); in experiment [9] (setting [20]), 0.000262 and -0.468; in experiment [12] it was -0.615 (inactive) and -0.575 (inactive) and 0.1 (inactive). Moreover, in [10], the remaining NAD was 10 nM (inactive). The luciferase signal in experiment [11] is 24 AU (inactive).
